Results as given in PubChem BioAssay (NCI).
This is part of a sample that, as a whole, favours compounds with a hit. Of some 83,000 tested, about 20% had one in any assay.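 Results are percent growth after 48 hours of single-concentration exposure. 100 means growth as in untreated cells, lower positive values show inhibition; negative values down to -100 show cell death.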 Unmarked numbers belong to inactive results. The source made the active and inactive calls. Rule for the calls: active = growth percent below 10; inactive = the rest.

What follows are molecules tested on HCT-116 colon (assay: NCI-60 one-dose screen, 48 h (100 = growth as untreated, 0 = no growth, -100 = all killed)). Conditions: 10 µM unless noted.

Row | SMILES | growth
1 | O=C1c2cc(Br)ccc2-n2c1nc1cc(Br)ccc1c2=O | 81.8%
2 | C/C=C/[C@@H]1C=C[C@@H]2C[C@H](C)CC[C@H]2[C@]1(C)/C(O)=C1/C(=O)[C@H](CO)N(C)C1=O | 61.4%
3 | CCOC(=O)c1ccc(N/C=C/C(=O)c2ccccc2)cc1 | 96.5%
4 | CC(=O)C1=NN(c2ccc(Cl)cc2)C(=O)CN1C | 99.8%
5 | CCn1c2ccc(/C=N/OCCCN(C)C)cc2c2cc(/C=N/OCCCN(C)C)ccc21 | -72.2% (active)
6 | Cc1ccc(C2CC(c3ccc(Nc4nc(NCCO)nc(Nc5ccc(Cl)cc5)n4)cc3)=Nc3c(N)nc(N)nc3N2)cc1 (centres undefined) | -97% (active)
7 | Cn1ccnc1C(=O)/C=C/c1ccc(C(=O)Nc2ccc(NC(=O)CCNC(=O)c3csc(Br)n3)cc2)cc1 | 20.5%
8 | COc1cc(/C=N/n2cnc3oc(-c4ccccc4)cc3c2=N)cc(CN2CCCC2)c1O | -77.8% (active)
9 | Cn1cc(-c2nn3c(=O)cc(-c4ccccc4)nc3s2)c2cc(F)ccc21 | 32.6%
10 | CCNC(=NCCCN(C)C)N/C(N)=N/c1nc2ccccc2s1 | 76.4%
11 | CS(=O)(=O)c1ccc2c(c1)c1c(n2S(=O)(=O)c2ccc(Cl)cc2)CCCC1 | 19.2%
12 | O=C(CSc1nnc(-c2ccc(Cl)cc2)n1-c1ccccc1)Nc1ccc(F)cc1 | 46%
13 | O=[N+]([O-])c1ccc(-c2nnc(SCc3ccc(O)c4ncccc34)n2-c2ccccc2)cc1 | 12.4%
14 | COc1cc2c3c(n(CCCN4CCC[C@H]4C(N)=O)c(=O)c2cc1OC)-c1cc2c(cc1C3=O)OCO2 | 5.37% (active)
